PubChem BioAssay (NCATS)
Results filed as inconclusive are left out. Entries that show only a call come without a potency. Activity calls are given as the source filed them. Calls come from the whole dose curve; as a rule, active = well fitted cell-killing curve with a large enough effect; inconclusive = small, poorly fitted or top-dose-only effect, or effect the other way; inactive = no such curve, though single readings can be large or run the other way.

How the values were obtained:
[1] = Viability qHTS for spleen associated tyrosine kinase inhibitor (SYKi) naive MV4-11 cells (AID 1963823); note: nearly all actives have a fitted effect of over 40% in size
Procedure, shortened: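 Cells: MV4-11, SYK inhibitor naive, 500 per well. Treatment: library compounds, 72 hr, 37 C, 5% CO2. Read-out: CellTiter-Glo luminescence after 10 min RT.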

[2] = Viability qHTS for spleen associated tyrosine kinase inhibitor (SYKi) drug resistant MV4-11 cells (AID 1963824); note: nearly all actives have a fitted effect of over 35% in size
Procedure, shortened: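 SYK-inhibitor-resistant MV4-11 AML cells were seeded at 500 per well onto compound and cultured 72 hours (37 °C, 5% CO2). CellTiter-Glo was then added, and after 10 min at room temperature, luminescence gave viability.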
Potency is the fitted concentration of half-maximal effect.

| Compound | Potency [1] | Potency [2] | viability (% of control) [1] | viability, % of control [2] |
| --- | --- | --- | --- | --- |
| C=C1C(O)CC2C(C(=O)O)=COC(O[C@@H]3O[C@H](COC(=O)c4ccc(O)cc4)[C@@H](O)[C@H](O)[C@H]3O)C12 (some centres not stated) | inactive | inactive | – | – |
| CC1=C(C)C(=O)OC(C(C)C2CCC3C4C5OC5C5(O)CC(OC6OC(CO)C(OC7OC(C)C(O)C(O)C7O)C(O)C6O)CC(O)C5(C)C4CCC23C)C1 (configuration not stated) | inactive | inactive | – | – |
| C/C=C(/COC(=O)/C(C)=C/C)C(=O)OC(CC)c1ccc(OC)c(OC)c1 (configuration not stated) | inactive | inactive | – | – |
| Oc1cccc(C2NC(=S)Nc3cccc(F)c32)c1 (configuration not stated) | 4.61 µM (active) | 2.91 µM (active) | – | – |
| O=C(O)/C=C/c1ccc2occc2c1O[C@@H]1O[C@H](CO)[C@@H](O)[C@H](O)[C@H]1O | inactive | inactive | – | – |
| CC1COC2(OC3CC4C5CC(O[C@@H]6O[C@H](C)[C@@H](O[C@@H]7O[C@@H](C)[C@H](O)[C@@H](O)[C@H]7O)[C@H](O)[C@H]6O)C6CC(O)CCC6(C)C5CCC4(C)C3C2C)C(O)C1 (some centres not stated) | inactive | inactive | – | – |
| C/C=C(\C)C(=O)OCC1OC(OC2OC(CO)C(O)C(O)C2O)C(O)C(O)C1O (configuration not stated) | inactive | inactive | – | – |
| CC(C)(Cc1nc(-c2ccc(O)cn2)no1)C(=O)NC1=C(C(=O)O)CCCC1 | inactive | inactive | – | – |
| O=[N+]([O-])c1cccc2[nH]c(CNc3nc(N4CCOCC4)nc4c3ncn4-c3ccsc3)nc12 | 0.0146 µM (active) | 0.0206 µM (active) | – | – |
| C=C1[C@@H]2[C@H]3OC(=O)C(=C)[C@@H]3CC[C@@](C)(O)[C@@H]2C[C@@H]1O[C@@H]1O[C@H](CO)[C@@H](O)[C@H](O)[C@H]1O | inactive | inactive | – | – |
| CC(=O)c1ccc(O[C@@H]2OC[C@@H](O)[C@H](O)[C@H]2O[C@]2(CO)O[C@H](CO)[C@@H](O)[C@@H]2O)c(O)c1 | inactive | inactive | – | – |
| COc1cc(O)c2c(c1Cl)CC(C)OC2=O (configuration not stated) | inactive | inactive | – | – |
| C=CC(C)(C)O[C@@H]1O[C@H](CO[C@@H]2OC[C@](O)(CO)[C@H]2O)[C@@H](O)[C@H](O)[C@H]1O | inactive | inactive | – | – |
| CC1CCC2(C=O)C(CO)=CCCC2C1(C)CC(=O)O (configuration not stated) | inactive | inactive | – | – |
| C[C@H]1CC[C@@]2(OC1)O[C@H]1CC3C4CC[C@H]5C[C@@H](O)[C@H](O)C[C@]5(C)C4=CC(=O)[C@]3(C)[C@H]1[C@@H]2C (some centres not stated) | inactive | inactive | – | – |
| Nc1nc(N)c2nc(-c3cccc(O)c3)cnc2n1 | 1.84 µM (active) | 2.06 µM (active) | – | – |
| Nc1ccc(-n2nc(C(F)(F)F)cc2C(F)(F)F)cc1 | inactive | inactive | – | – |
| CC(CN1c2ccccc2Sc2ccccc21)N(C)C (configuration not stated) | inactive | inactive | – | – |
| CCOC(=O)C1=Cc2ccc(C(F)(F)C(F)(F)F)cc2N=C(N)C1 | 20.6 µM (active) | 20.6 µM (active) | – | – |
| CC1(C)CC[C@]2(C(=O)O[C@@H]3O[C@H](CO[C@@H]4O[C@H](CO)[C@@H](O)[C@H](O)[C@H]4O[C@@H]4O[C@H](CO)[C@H](O)[C@H](O)[C@H]4O)[C@@H](O)[C@H](O[C@@H]4O[C@H](CO)[C@@H](O)[C@H](O)[C@H]4O)[C@H]3O)CC[C@]3(C)C(=CCC4[C@@]5(C)CC[C@H](O[C@@H]6OC[C@@H](O)[C@H](O)[C@H]6O)[C@@](C)(C(=O)O)C5CC[C@]43C)[C@@H]2C1 (some centres not stated) | – | – | 76.7% [at 9.25 µM] (inactive) | 74.7% [at 9.25 µM] (inactive) |
| C[C@@H]1C[C@@H](O)[C@@]23CO[C@]2(CO)C[C@@H](O)CC3[C@@]12CC(c1ccoc1)OC2=O (some centres not stated) | inactive | inactive | – | – |
| COc1cc(CO)cc(OC)c1O[C@@H]1O[C@H](CO)[C@@H](O)[C@H](O)[C@H]1O | inactive | inactive | – | – |
| Cc1cc(O)cc(Oc2cc(C)c(C(=O)O)c(O)c2)c1 | inactive | inactive | – | – |
| CC/C=C\[C@H](O)[C@H](O)C1=C(C)C(=O)[C@]2(O1)C(=O)N[C@@](OC)(C(=O)c1ccccc1)[C@@H]2O | inactive | inactive | – | – |
| C[C@@H]1O[C@@H](O[C@@H]2[C@@H](O)[C@H](O[C@@H]3[C@@H](O)[C@@H](O)[C@H](O[C@H]4[C@H](OC(=O)[C@]56CCC(C)(C)C[C@H]5C5=CCC7[C@@]8(C)C[C@H](O)[C@H](O[C@@H]9O[C@H](C(=O)O)[C@@H](O)[C@H](O)[C@H]9O)[C@@](C)(CO)C8[C@H](O)C[C@@]7(C)[C@]5(C)C[C@H]6O)O[C@@H](CO)[C@@H]4O)O[C@H]3C)OC[C@H]2O)[C@H](O)[C@H](O)[C@H]1O (some centres not stated) | – | – | 90.8% [at 9.25 µM] (inactive) | 95.2% [at 9.25 µM] (inactive) |
| CC1[C@@H](O)[C@@H](O)C2[C@]3(C)C(C[C@H]4OC(=O)[C@H](O)[C@]1(O)[C@@]24C)C(C)(O)C[C@H](O)[C@H]3O (some centres not stated) | inactive | inactive | – | – |

| Compound | Potency [1] | Potency [2] | viability (% of control) [1] | viability, % of control [2] |
| --- | --- | --- | --- | --- |
| Cc1cc(-c2cnc(N)c3c(-c4ccc5scnc5c4)csc23)n(C)n1 | 1.3 µM (active) | 2.59 µM (active) | – | – |
| CC1=CC(=O)CC(C)(C)[C@@]1(O)/C=C/C(C)O[C@@H]1O[C@H](CO)[C@@H](O)[C@H](O)[C@H]1O (some centres not stated) | inactive | inactive | – | – |
| CC(C)=CC/C=C(/C)[C@H]1CC[C@]2(C)[C@@H]1[C@H](O)CC1[C@@]3(C)CC[C@H](O)C(C)(C)[C@@H]3[C@@H](O[C@@H]3O[C@H](CO)[C@@H](O)[C@H](O)[C@H]3O[C@@H]3O[C@@H](C)[C@H](O)[C@@H](O)[C@H]3O)C[C@]12C (some centres not stated) | inactive | inactive | – | – |
| O=C(NCCO)c1cccc(-c2cc(Nc3ccc(OC(F)(F)F)cc3)ncn2)c1 | 6.51 µM (active) | 5.8 µM (active) | – | – |
| COc1cc(/C=C/C(=O)O[C@H]2[C@H](O)[C@@H](CO)O[C@@]2(CO)O[C@H]2O[C@H](CO)[C@@H](O)[C@H](O)[C@H]2O)cc(OC)c1O | inactive | inactive | – | – |
| CC(=O)c1ccc2c(c1)N(CCCN1CCC(CCO)CC1)c1ccccc1S2 | 26.6 µM (active) | 18.8 µM (active) | – | – |
| C=C1CC2OC(=O)C(=C)C2C(O)/C=C(\C)CCC1O (configuration not stated) | 18.4 µM (active) | 13 µM (active) | – | – |
| CN(C)S(=O)(=O)c1ccc2c(c1)/C(=C/c1cc3c([nH]1)CCCC3)C(=O)N2 | 0.82 µM (active) | 1.64 µM (active) | – | – |
| C[C@@H]1CC[C@]2(C(=O)O)CC[C@]3(C(=O)O)C(=CCC4[C@@]5(C)CC[C@H](O[C@@H]6O[C@@H](C)[C@H](O[C@@H]7O[C@H](CO)[C@@H](O)[C@H](O)[C@H]7O)[C@@H](O)[C@H]6O)C(C)(C)C5CC[C@]43C)C2[C@H]1C (some centres not stated) | inactive | inactive | – | – |
| C/C=C(\C)C(=O)OC1C(C)C2(O)C(C=C(CO)CC3(O)C(=O)C(C)=CC32)C2C(C)(C)C12OC(=O)C(C)C (configuration not stated) | 0.02 µM (active) | 0.008 µM (active) | – | – |
| COC(=O)C1=COC(O[C@@H]2O[C@H](CO)[C@@H](O)[C@H](O)[C@H]2O)C2C(C)C(=O)CC12 (some centres not stated) | inactive | inactive | – | – |
| CC(C)CCC1(O)C(=O)C(C)(C)C(O[C@@H]2O[C@H](CO)[C@@H](O)[C@H](O)[C@H]2O)C(C)(C)C1O (some centres not stated) | inactive | inactive | – | – |
| CCOc1ccc(-c2nc(-c3cccc4c3CCC4NCCO)no2)cc1OCC (configuration not stated) | 13 µM (active) | 13 µM (active) | – | – |
| OCC(CO[C@@H]1O[C@H](CO)[C@@H](O)[C@H](O)[C@H]1O)c1ccc2c(c1)OCO2 (some centres not stated) | inactive | inactive | – | – |
| COc1cc(C(=O)OC[C@@]2(O)CO[C@@H](O[C@H]3[C@H](Oc4ccc(C(=O)O)cc4OC)O[C@H](CO)[C@@H](O)[C@@H]3O)[C@@H]2O)ccc1O | inactive | inactive | – | – |
| C/C1=C\CCC2=CC(OC2=O)C(C)(C)/C=C/C1=O (configuration not stated) | 4.61 µM (active) | 2.31 µM (active) | – | – |
| O=C(Nc1ccc(CN2CCOCC2)cc1)c1ccc(-c2cccc(Cl)c2)o1 | 8.2 µM (active) | 9.2 µM (active) | – | – |
| Clc1ccccc1CNCC1CCC(CNCc2ccccc2Cl)CC1 (configuration not stated) | 11.6 µM (active) | 14.6 µM (active) | – | – |
| CC1CC(=O)C2=C(C1)C1OC1C1(O)C2C(=O)c2cccc(O)c2C1O (configuration not stated) | inactive | inactive | – | – |
| Cc1c(-c2ccnc(Nc3cc(Br)cc(C(F)(F)F)c3)n2)sc(=O)n1C | inactive | inactive | – | – |
| C/C(=C\CO[C@@H]1O[C@H](CO[C@H]2OC[C@](O)(CO)[C@H]2O)[C@@H](O)[C@H](O)[C@H]1O)C(C)(C)O | inactive | inactive | – | – |
| COc1cccc(-c2cn(-c3ccc(CCN4CCC(O)CC4)cc3)c3ncnc(N)c23)c1 | 2.06 µM (active) | 2.31 µM (active) | – | – |
| O=C(/C=C/c1ccccc1O)O[C@@H]1O[C@H](CO)[C@@H](O)[C@H](O)[C@H]1O | inactive | inactive | – | – |
| COC(=O)[C@@]1(O)C=CC[C@@H]2[C@@]3(C)C[C@@H](c4ccoc4)OC(=O)[C@H]3CC[C@]21C | inactive | inactive | – | – |
| OCC1OC(Oc2cc(O)cc(/C=C/c3ccc(OC4OC(CO)C(O)C(O)C4O)cc3O)c2)C(O)C(O)C1O (configuration not stated) | inactive | inactive | – | – |
